According to PubChem BioAssay (EPA / NIEHS):
Activity calls are given as the source filed them. How the source made its calls: active means hit-call score of the fitted dose curve at least 0.9, where 1 is the maximum; inactive means score below 0.9.

Legend:
Conditions in all cases: mRNA level, 48 h; actives raise or lower the signal
[1] = read-out: Glutamate-cysteine ligase catalytic (GCLC), GCLC (gene 2729); assay: LTEA_HepaRG_GCLC: Life Technologies and Expression Analysis (LTEA) Assay for Glutamate-cysteine ligase catalytic (GCLC) using HepaRG (AID 2283498)
In short: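 HepaRG, 48 h exposure, 8-pt half-log series from 100 uM, 0.5% DMSO vehicle; TaqMan qRT-PCR for GCLC mRNA, housekeeping-normalized; bidirectional curve fit vs DMSO baseline.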

[2] = read-out: growth arrest and DNA damage 45 (GADD45G), GADD45G (gene 10912); assay: LTEA_HepaRG_GADD45G: Life Technologies and Expression Analysis (LTEA) Assay for growth arrest and DNA damage 45 (GADD45G) using HepaRG (AID 2283499)
In short: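 Concentration-response in HepaRG: 48 h dosing, 0.5% DMSO, highest level 100 uM. GADD45G expression by qRT-PCR, normalised to endogenous controls; bidirectional fit to DMSO.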

[3] = read-out: Glutamate-cysteine ligase regulatory (GCLM), GCLM (gene 2730); assay: LTEA_HepaRG_GCLM: Life Technologies and Expression Analysis (LTEA) Assay for Glutamate-cysteine ligase regulatory (GCLM) using HepaRG (AID 2283500)
In short: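 Endpoint is GCLM transcript level by qRT-PCR, normalized to three housekeeping genes, after 48 h chemical exposure of human HepaRG cells (0.5% DMSO vehicle, top 100 uM, half-log dilutions). Fitting was bidirectional relative to DMSO.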

[4] = read-out: Glutathione S-transferase M3 (GSTM3), GSTM3 (gene 2947); assay: LTEA_HepaRG_GSTM3: Life Technologies and Expression Analysis (LTEA) Assay for Glutathione S-transferase M3 (GSTM3) using HepaRG (AID 2283501)
In short: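 Expression of GSTM3 is determined by qRT-PCR in human liver HepaRG cells treated 48 h with an 8-point half-log range from 100 uM in 0.5% DMSO.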

[5] = read-out: Heat shock 70 kDa protein 1 (HSPA1A), gene 3303; assay: LTEA_HepaRG_HSPA1A: Life Technologies and Expression Analysis (LTEA) Assay for Heat shock 70 kDa protein 1 (HSPA1A) using HepaRG (AID 2283502)
In short: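 Cells were plated and cultured for 48 h, then switched to serum-free induction medium. Chemicals were added at eight half-log concentrations up to 100 uM for 48 h. RNA was then isolated and HSPA1A measured by qRT-PCR with bidirectional curve fitting against DMSO.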

[6] = read-out: 3-Hydroxy-3-Methylglutaryl-CoA Synthase 2 (HMGCS2), HMGCS2 (gene 3158); assay: LTEA_HepaRG_HMGCS2: Life Technologies and Expression Analysis (LTEA) Assay for 3-Hydroxy-3-Methylglutaryl-CoA Synthase 2 (HMGCS2) using HepaRG (AID 2283504)
In short: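 This steatosis marker was read as HMGCS2 mRNA change in HepaRG cells treated 48 h with up to 100 uM chemical. Normalisation used housekeeping genes; activity in either direction was fitted relative to 0.5% DMSO vehicle.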

HGF (gene 3082) = assay: LTEA_HepaRG_HGF: Life Technologies and Expression Analysis (LTEA) Assay for Hepatocyte Growth Facto (HGF) using HepaRG (AID 2283505)
In short: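 Using HepaRG monolayers kept in 0.5% DMSO, chemicals were tested in duplicate over eight half-log concentrations from 100 uM for 48 h. Endpoint: HGF mRNA change relative to DMSO, normalized to ACTB/GAPDH/POLR2A.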

[7] = read-out: Insulin Like Growth Factor 1 (IGF1), IGF1 (gene 3479); assay: LTEA_HepaRG_IGF1: Life Technologies and Expression Analysis (LTEA) Assay for Insulin Like Growth Factor 1 (IGF1) using HepaRG (AID 2283506)
In short: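 Cells are thawed, plated and cultured 48 h, then exposed in duplicate to chemical (highest 100 uM, half-log steps, 0.5% DMSO) for another 48 h. Total RNA is analysed by Fluidigm qRT-PCR for IGF1 expression relative to vehicle.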

[8] = read-out: Intercellular Adhesion Molecule 1 (ICAM1), ICAM1 (gene 3383); assay: LTEA_HepaRG_ICAM1: Life Technologies and Expression Analysis (LTEA) Assay for Intercellular Adhesion Molecule 1 (ICAM1) using HepaRG (AID 2283507)
In short: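 Using the human liver line HepaRG, compounds are tested in duplicate over 48 h at concentrations up to 100 uM. Expression is determined by TaqMan qRT-PCR, normalized to endogenous controls, and analysed relative to 0.5% DMSO vehicle.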

[9] = read-out: Insulin-like growth factor-binding protein 1 (IGFBP1), IGFBP1 (gene 3484); assay: LTEA_HepaRG_IGFBP1: Life Technologies and Expression Analysis (LTEA) Assay for Insulin-like growth factor-binding protein 1 (IGFBP1) using HepaRG (AID 2283508)
In short: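 HepaRG, 48 h, 8 conc. (max 100 uM, half-log), duplicates, 0.5% DMSO. Readout: TaqMan qRT-PCR, ACTB/GAPDH/POLR2A normalisation. Fit: bidirectional vs DMSO.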

[10] = read-out: Interleukin 6 (IL6), IL6 (gene 3569); assay: LTEA_HepaRG_IL6: Life Technologies and Expression Analysis (LTEA) Assay for Interleukin 6 (IL6) using HepaRG (AID 2283509)
In short: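 qRT-PCR read-out of IL6 transcript, normalized to three housekeeping genes, after 48 h chemical exposure of HepaRG cells; 8-point half-log series, top 100 uM, 0.5% DMSO vehicle. Bidirectional curve fitting against DMSO baseline.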

[11] = read-out: Potassium channel subfamily K member 1 (KCNK1), KCNK1 (gene 3775); assay: LTEA_HepaRG_KCNK1: Life Technologies and Expression Analysis (LTEA) Assay for Potassium channel subfamily K member 1 (KCNK1) using HepaRG (AID 2283511)
In short: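 HepaRG, 48 h exposure, 8-pt half-log series top 100 uM, 0.5% DMSO vehicle, duplicates. Readout: KCNK1 transcript by qRT-PCR (Fluidigm array), housekeeping-normalized; bidirectional curve fit relative to DMSO baseline.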

[12] = read-out: JUN Transcription Factor, JUN (gene 3725); assay: LTEA_HepaRG_JUN: Life Technologies and Expression Analysis (LTEA) Assay for JUN Transcription Factor using HepaRG (AID 2283513)
In short: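 Read-out is JUN transcript level by TaqMan qRT-PCR, normalized to ACTB, GAPDH and POLR2A, after 48 h chemical treatment of HepaRG cells. Concentration-response spanned eight half-log points up to 100 uM in 0.5% DMSO.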

[13] = read-out: Lipase C (LIPC), LIPC (gene 3990); assay: LTEA_HepaRG_LIPC: Life Technologies and Expression Analysis (LTEA) Assay for Lipase C (LIPC) using HepaRG (AID 2283514)
In short: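 HepaRG, 48 h exposure, 8-pt half-log series from 100 uM in 0.5% DMSO, duplicates. Readout: LIPC mRNA by Fluidigm qRT-PCR, housekeeping-normalized (ACTB/GAPDH/POLR2A). Gain or loss fitted bidirectionally against DMSO baseline.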

[14] = read-out: Lipoprotein lipase (LPL), LPL (gene 4023); assay: LTEA_HepaRG_LPL: Life Technologies and Expression Analysis (LTEA) Assay for Lipoprotein lipase (LPL) using HepaRG (AID 2283515)
In short: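 HepaRG, 48 h exposure, 8-pt half-log dilutions from 100 uM, 0.5% DMSO vehicle, duplicates; qRT-PCR (Fluidigm array) of LPL mRNA vs housekeeping genes; bidirectional curve fit relative to DMSO baseline.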

[15] = read-out: matrix metalloproteinase-10 (MMP10), MMP10 (gene 4319); assay: LTEA_HepaRG_MMP10: Life Technologies and Expression Analysis (LTEA) Assay for matrix metalloproteinase-10 (MMP10) using HepaRG (AID 2283517)
In short: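 Transcript levels come from Fluidigm qRT-PCR normalized to three housekeeping genes, with curves fitted bidirectionally against 0.5% DMSO. Human HepaRG cells were dosed for 48 hours at concentrations up to 100 uM.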

[16] = read-out: Keratin 19 (KRT19), KRT19 (gene 3880); assay: LTEA_HepaRG_KRT19: Life Technologies and Expression Analysis (LTEA) Assay for Keratin 19 (KRT19) using HepaRG (AID 2283512)
In short: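 Readout is qRT-PCR of KRT19 mRNA, normalized to ACTB, GAPDH and POLR2A, from HepaRG cells treated 48 h with eight-point half-log dilutions topping at 100 uM. Activity in either direction is scored relative to 0.5% DMSO vehicle.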

[17] = read-out: MicroRNA 122 (MIR122), gene 406906; assay: LTEA_HepaRG_MIR122: Life Technologies and Expression Analysis (LTEA) Assay for MicroRNA 122 (MIR122) using HepaRG (AID 2283516); further: the transcript read is the microRNA miR-122
In short: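 Human liver HepaRG cultures receive test chemicals for 48 h at eight half-log concentrations from 100 uM. Expression is quantified by qRT-PCR with ACTB/GAPDH/POLR2A normalization and fitted bidirectionally against 0.5% DMSO.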

Measured: AC50

CCCOC(=O)c1ccc(O)cc1
not listed: [16] | [17]
inactive: all other assays above

Cc1cc(CCN2CCN(c3nsc4ccccc34)CC2)cc2c1NC(=O)CC2(C)C
active: [2] 76.8 µM | [3] 50 µM | [5] 50 µM | [6] 78 µM | [7] 70.5 µM | [9] 90.9 µM | [10] 79.3 µM | [16] 50 µM | [13] 81.6 µM | [14] 50 µM | [17] 78.5 µM
inactive: [1] | [4] | HGF (gene 3082) | [8] | [11] | [12] | [15]

OC1CCC(C2CCCCC2)CC1 (configuration not stated)
not listed: [17]
inactive: all other assays above

COCC(C)OCC(C)O (configuration not stated)
not listed: [17]
inactive: all other assays above

CC(C)(C)c1cc(C(C)(C)C)c(O)c(C(C)(C)C)c1
active: [6] 21 µM
not listed: [12] | [17]
inactive: all other assays above

CC(C)(C)CC(C)(C)c1ccc(O)c(-n2nc3ccccc3n2)c1
active: [5] 72.7 µM | [6] 50 µM | [7] 50 µM
not listed: [16]
inactive: all other assays above

CCCCCCCCCCCCc1ccccc1S(=O)(=O)O
active: [3] 50 µM | [5] 13 µM | [6] 83.1 µM | [7] 38.9 µM | [8] 82.1 µM | [9] 76.8 µM | [10] 79.6 µM | [12] 34.7 µM | [13] 72 µM | [14] 11.7 µM | [15] 82.8 µM
inactive: [1] | [2] | [4] | HGF (gene 3082) | [11]
